About 83,000 compounds went through this panel and 20% of them were active in at least one assay; those are over-represented in the sample as a whole.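 Negative percent growth values reflect cell death: -40 means 40% of the cells present at the start died, and -100 means all died.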 Activity calls are given as the source filed them. How the source made its calls: active means growth percent below 10; inactive means the rest.
What follows are molecules tested on MDA-MB-468 breast (assay: NCI-60 one-dose screen, 48 h (100 = growth as untreated, 0 = no growth, -100 = all killed)). Conditions: 10 µM unless noted.

| SMILES | growth |
| --- | --- |
| Cc1ccc2c(n1)C(=O)C(Cl)=C(Nc1ccc(C)c(C)c1)C2=O | -25.3% (active) |
| Cc1nn(-c2ccccc2)c(Oc2ccc(Cl)cc2)c1/C=N\N=c1/sc2ccccc2n1C | 81.8% (inactive) |
| COc1ccc(-c2nn(-c3cccc(NC(=O)c4ccc(Cl)c(Cl)c4)c3)cc2-c2ccncc2)cc1Cl | 73.3% (inactive) |
| COc1ccc2nc(-c3ccccc3)cc(C(C)=O)c2c1 | 68% (inactive) |
| COc1ccc2c(c1)c(CC(=O)[Se]C)c(C)n2C(=O)c1ccc(Cl)cc1 | -11.6% (active) |
| Nc1c(C(=O)Nc2cccc3ccccc23)sc2nc3c(cc12)C(=O)CCC3 | 50% (inactive) |
| COc1ccc(Cl)cc1NC(=O)c1cc2c([nH]1)-c1nc(NC(=O)C(C)(C)C)sc1CC2 | 84.9% (inactive) |
| Cc1cc(NC(=O)NC(=O)c2ccccc2N(C)C)ccc1Oc1ncc(Br)cn1 | -2.54% (active) |
| Cc1cccc(Oc2ccc(Nc3ncnc4ccc(NC(=O)CN(C)C)cc34)cc2Cl)c1 | -45.2% (active) |
| CC/C=C\CCC/C=C1/C(=O)C=C[C@@H]1C/C=C\CCCC(=O)OC | 68.7% (inactive) |
| Cc1nc2c(nnn2-c2ccccc2)c2nc(-c3ccccc3)oc(=O)c12 | 110% (inactive) |
| O=C(O)c1cn(C2CC2)c2cc(N3CCN(C(=O)Nc4nc(-c5ccccc5)cs4)CC3)c(F)cc2c1=O | 27.1% (inactive) |
| COc1ccc(-c2nc3sccn3c2-c2ccnc(NCCCNS(=O)(=O)c3ccc(C)cc3)n2)cc1 | 37.9% (inactive) |
| c1ccc(C(c2nc3ncncc3[nH]2)N2CSc3nc4ccccc4n3C2)cc1 (configuration not stated) | 94.8% (inactive) |
| O=C1c2[nH]cc(CN[C@@H]3CCCN3)c2C(=O)c2c1c(O)c1ccccc1c2O | -92.4% (active) |
| COc1cc2c(cc1O)CC[C@@H]1[C@@H]2CC[C@]2(C)[C@@H](OCCCN(C)C)CC[C@@H]12 | -58.5% (active) |
| COc1ccc(-c2nn(-c3ccccc3)cc2/C=C/C(=O)NNC(=O)Nc2ccc(C)cc2)cc1 | 102% (inactive) |
| COC(=O)[C@]12CC[C@@H](C)[C@H](C)[C@@H]1C1=CC[C@@H]3[C@@]4(C)C(C=O)=C[C@@](C)(COC(=O)c5ccco5)[C@@H]4C(=O)C[C@@]3(C)[C@]1(C)CC2 | 9.8% (active) |
| COc1ccc(-c2n[nH]nc2-c2csc3ccccc23)cc1OC | 21.1% (inactive) |
| C#CCCCCCCC[C@@H]1OC(=O)[C@H]([C@@H](C)CC)NC(=O)[C@@H]([C@@H](C)CC)NC(=O)CC(=O)[C@@H]1C | 101% (inactive) |
| COC(=O)CCCCCCCCC1(C)C=CC(C(C)O)=CC1 (configuration not stated) | 107% (inactive) |
| Cc1cc(N2CCCCC2)nc(NC2CCCC(Nc3ccnc4cc(Cl)ccc34)C2)n1 (configuration not stated) | -77.6% (active) |
| COc1cc(OC)c(C(=O)C(CN(C)C)CN(C)C)cc1OC | -73.3% (active) |
| CCc1cc2c(cc1Cl)nc1c(=O)[nH]c(=O)nc-1n2CCOCC(C)(C)C | 44.3% (inactive) |
| C/C(=N\N1CC(=O)NC1=O)c1ccc([N+](=O)[O-])o1 | 95.7% (inactive) |
| C#Cc1ccc(-n2c(/C=C/c3ccc(C(F)(F)F)cc3)nc3ncccc3c2=O)cc1 | -9.87% (active) |
| Cn1nc(-c2ccccc2)c2c(-c3ccccc3)onc2c1=O | 15.1% (inactive) |
